From PubChem BioAssay AID602143 (Vanderbilt Specialized Chemistry Center, 2011)
A number with no mark means an inactive call. Activity calls are given as the source filed them. Rule as the data show it: active = remaining activity below about 50%; inactive = the rest.

Target: Phospholipase D2 (Homo sapiens) (UniProt O14939)
Experiment: cellular phospholipase D2 activity inhibition – cell-based, HEK293, single concentration (AID 602143);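 also: tested at 200 nM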
Details: HEK293 cellular PLD2 activity, percent of control; active compounds read low

Phospholipase D2 (Homo sapiens), sequence (O14939 whole entry, looked up): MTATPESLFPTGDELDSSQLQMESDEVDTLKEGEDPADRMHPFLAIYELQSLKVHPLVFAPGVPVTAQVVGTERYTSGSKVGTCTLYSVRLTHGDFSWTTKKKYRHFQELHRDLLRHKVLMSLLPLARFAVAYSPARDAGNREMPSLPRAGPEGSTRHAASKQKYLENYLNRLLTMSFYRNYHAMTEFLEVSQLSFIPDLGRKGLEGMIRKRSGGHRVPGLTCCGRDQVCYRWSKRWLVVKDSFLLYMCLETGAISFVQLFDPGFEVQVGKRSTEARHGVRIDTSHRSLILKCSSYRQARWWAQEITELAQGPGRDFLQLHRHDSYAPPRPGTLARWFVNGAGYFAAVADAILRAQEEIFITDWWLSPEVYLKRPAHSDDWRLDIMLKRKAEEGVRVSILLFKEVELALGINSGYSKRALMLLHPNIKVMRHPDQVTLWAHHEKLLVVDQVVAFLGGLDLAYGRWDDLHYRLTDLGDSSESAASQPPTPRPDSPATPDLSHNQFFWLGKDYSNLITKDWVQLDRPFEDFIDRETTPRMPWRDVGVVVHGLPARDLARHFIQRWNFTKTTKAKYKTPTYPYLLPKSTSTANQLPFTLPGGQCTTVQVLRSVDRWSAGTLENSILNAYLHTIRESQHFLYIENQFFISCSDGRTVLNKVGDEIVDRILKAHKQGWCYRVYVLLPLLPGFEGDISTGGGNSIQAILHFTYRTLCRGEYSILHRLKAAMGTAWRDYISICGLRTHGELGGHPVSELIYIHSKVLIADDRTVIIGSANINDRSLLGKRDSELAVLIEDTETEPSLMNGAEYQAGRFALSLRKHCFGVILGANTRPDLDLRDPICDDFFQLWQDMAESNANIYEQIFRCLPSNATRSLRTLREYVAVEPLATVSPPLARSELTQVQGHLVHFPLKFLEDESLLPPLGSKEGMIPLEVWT
Phospholipase D2 (Homo sapiens), sequence (O14939 whole entry, looked up): as above

For `CC(C)(C)C(=O)NCCN1CCC2(CC1)C(=O)NCN2c1cccc(F)c1`, which remaining activity is on record?
Its remaining activity is 74.9%.

`O=C(NCCN1CCC2(CC1)C(=O)NCN2c1ccc(Cl)cc1)c1ccc2ccccc2c1` was tested. Which remaining activity did it give?
The remaining activity was 54.4%.

Which remaining activity does the source give for `O=C(NCCN1CCC2(CC1)C(=O)NCN2c1ccc(F)c(F)c1)c1cnc2ccccc2c1` here?
Its remaining activity is 26.1% (active).

For `CC(C)[C@@H](CN1CCC2(CC1)C(=O)NCN2c1ccccc1)NC(=O)c1cc2ccccc2[nH]1`, which remaining activity is on record?
The remaining activity was 25.8% (active).

Which remaining activity does the source give for `O=C(c1ccc2ccccc2c1)N1CC(N2CCC(n3c(=O)[nH]c4ccccc43)CC2)C1` here?
Its remaining activity is 64.3%.

With `O=C(CCN1CCC2(CC1)C(=O)NCN2c1ccccc1)Nc1cnc2ccccc2c1` as the compound, how does the remaining activity read?
Its remaining activity is 104%.

Which remaining activity does the source give for `O=C(NCCN1CCC2(CC1)C(=O)NCN2c1ccccc1)C1(c2ccccc2)CCC1` here?
The remaining activity was 87.6%.

With `O=C(NCCN1CCC2(CC1)C(=O)NCN2c1ccc(F)cc1)c1ccc2ccccc2c1` as the compound, how does the remaining activity read?
Its remaining activity is 34.3% (active).

With `O=C(NCCN1CCC2(CC1)C(=O)NCN2c1ccccc1)C(c1ccccc1)c1ccccc1` as the compound, how does the remaining activity read?
The remaining activity was 74.8%.

Which remaining activity does the source give for `C[C@@H](CN1CCC2(CC1)C(=O)NCN2c1ccc(F)c(F)c1)NC(=O)c1cnc2ccccc2c1` here?
Its remaining activity is 7.28% (active).

`CN(CCN1CCC2(CC1)C(=O)NCN2c1ccccc1)C(=O)c1ccc2ccccc2c1` was tested. Which remaining activity did it give?
Its remaining activity is 95.2%.

With `O=C(NCCN1CCC2(CC1)C(=O)NCN2c1ccc(F)c(F)c1)c1ccc2ccccc2c1` as the compound, how does the remaining activity read?
Its remaining activity is 40.1% (active).

With `NC1(CN2CCC3(CC2)C(=O)NCN3c2ccccc2)CCCC1` (tested in a mixture with another compound) as the compound, how does the remaining activity read?
Its remaining activity is 74.2%.

`O=C(c1cccc(F)c1)N(CCN1CCC2(CC1)C(=O)NCN2c1cccc(F)c1)C(=O)c1cccc(F)c1` was tested. Which remaining activity did it give?
The remaining activity was 71.6%.

Which remaining activity does the source give for `O=C(Cc1cccs1)NCCN1CCC2(CC1)C(=O)NCN2c1cccc(F)c1` here?
Its remaining activity is 77.8%.

How did the remaining activity turn out when `O=C(NCCN1CCC2(CC1)C(=O)NCN2c1ccc(F)cc1)c1ccc(F)cc1` was run?
Its remaining activity is 46.9% (active).

How did the remaining activity turn out when `O=C(NCCN1CCC2(CC1)C(=O)NCN2c1ccccc1)c1cscn1` was run?
The remaining activity was 76.2%.

How did the remaining activity turn out when `C[C@H](CN1CCC2(CC1)C(=O)NCN2c1ccccc1)NC(=O)c1cc2cc(F)ccc2[nH]1` was run?
Its remaining activity is 0% (active).

How did the remaining activity turn out when `O=C(CN1CCC2(CC1)C(=O)NCN2c1ccccc1)c1ccccc1` was run?
Its remaining activity is 106%.

With `O=C(NCCN1CCC2(CC1)C(=O)NCN2c1ccccc1)c1cccc(F)n1` as the compound, how does the remaining activity read?
Its remaining activity is 63.2%.

How did the remaining activity turn out when `CC1(C)C(C(=O)NCCN2CCC3(CC2)C(=O)NCN3c2ccccc2)C1(C)C` was run?
Its remaining activity is 122%.

Which remaining activity does the source give for `O=C(c1cnc2ccccc2c1)N1CCC[C@@H]1CN1CCC2(CC1)C(=O)NCN2c1ccccc1` here?
Its remaining activity is 106%.

With `CCCCCC(=O)N(CCN1CCC2(CC1)C(=O)NCN2c1cccc(F)c1)C(=O)CCCCC` as the compound, how does the remaining activity read?
Its remaining activity is 73.1%.

How did the remaining activity turn out when `CCC(=O)N[C@@H](C)CN1CCC2(CC1)C(=O)NCN2c1ccccc1` was run?
Its remaining activity is 95.3%.

`O=C(NCCN1CCC2(CC1)C(=O)NCN2c1ccc(Cl)cc1)c1cc2ccccc2[nH]1` was tested. Which remaining activity did it give?
The remaining activity was 48.1% (active).

With `O=C(NCCN1CCC2(CC1)C(=O)NCN2c1ccc(F)c(F)c1)c1cc2cc(F)ccc2[nH]1` as the compound, how does the remaining activity read?
Its remaining activity is 10.4% (active).

Which remaining activity does the source give for `O=C(CCN1CCC2(CC1)C(=O)NCN2c1ccccc1)Nc1ccc(F)c(F)c1` here?
The remaining activity was 147%.

`O=C(NCCN1CCC2(CC1)C(=O)NCN2c1cccc(F)c1)C(c1ccccc1)c1ccccc1` was tested. Which remaining activity did it give?
Its remaining activity is 92.3%.

Which remaining activity does the source give for `C[C@H](N)CN1CCC2(CC1)C(=O)NCN2c1ccccc1` (tested in a mixture with another compound) here?
The remaining activity was 74.1%.

With `C[C@@H](CN1CCC2(CC1)C(=O)NCN2c1ccccc1)NC(=O)c1ccc(F)c(F)c1` as the compound, how does the remaining activity read?
The remaining activity was 54.7%.

For `O=C(NCCN1CCC2(CC1)C(=O)NCN2c1ccccc1)c1ccc2c(c1)C(=O)OC2=O`, which remaining activity is on record?
The remaining activity was 93.5%.

Which remaining activity does the source give for `O=C(c1cnc2ccccc2c1)N1CC(N2CCC3(CC2)C(=O)NCN3c2ccccc2)C1` here?
The remaining activity was 70%.

With `O=C(NCCN1CCC2(CC1)C(=O)NCN2c1cccc(Cl)c1)c1cc2cc(F)ccc2[nH]1` as the compound, how does the remaining activity read?
Its remaining activity is 40.2% (active).

Which remaining activity does the source give for `O=C(NCCN1CCC2(CC1)C(=O)NCN2c1ccc(F)cc1)c1ccc2cc(F)ccc2c1` here?
Its remaining activity is 61.1%.

`O=C(NCCN1CCC2(CC1)C(=O)NCN2c1ccccc1)c1ncc[nH]1` was tested. Which remaining activity did it give?
Its remaining activity is 113%.

With `O=C(NCCN1CCC2(CC1)C(=O)NCN2c1ccccc1)c1ccc2c(c1)OCO2` as the compound, how does the remaining activity read?
Its remaining activity is 90%.
